Where two headings read alike, the source gives them in different places. The whole screen tested about 13,000 compounds, of which about 3,200 (25%) showed an effect of 50% or more. Some of the results follow. Peptide text beside a SMILES is read from it. * marks the point of attachment. Octanoyl = CCCCCCCC(=O)*
Test system: P. falciparum stage V gametocytes
Design: BacTiter-Glo ATP luminescence viability of purified stage V gametocytes in 384-well plates, per cent inhibition versus DMSO
Details: 48 h, 5 µM, inhibitor

Compound | % Inhibition [%] | % Inhibition (% Inhibition) [%]
CC(C)CNCc1cccc(-c2ccccc2CNC2CCN(Cc3ccccc3)CC2)c1 [TCMDC-140469] | 76.18 | –
CSc1ccc(C=CC(=O)NC(=O)c2ccccc2O)cc1 [TCMDC-123758] | 32.47 | –
COc1ccc2sc(CNCCCNc3cc(=O)c4ccccc4[nH]3)c(Cl)c2c1 [TCMDC-140334] | -8.727 | –
Cc1cc(N2CCCC2)nc(/N=C(\N)Nc2cccc(C(F)(F)F)c2)n1 [TCMDC-138509] | 20.83 | –
COc1ccc(Cc2nc3c(n2C(C)=O)SC(c2ccc(Cl)c(Cl)c2)=NN3C(C)=O)cc1 [TCMDC-125189] | 18.21 | –
CCCCCCCC(=O)N[C@@H](Cc1ccccc1)C(=O)N[C@H](C(=O)O)C(C)C [TCMDC-139536] (Octanoyl-Phe-Val-OH) | 1.099 | –
O=C(CN1CCN(C(=O)c2ccco2)CC1)Nc1ccccc1Br [TCMDC-124849] | 32.72 | –
CCCCCN1CCCC(NS(=O)(=O)c2cccc(C(=O)Nc3cccc(C(F)(F)F)c3)c2)C1 (stereo not drawn) [TCMDC-132768] | 75.62 | –
CN(C)CCNCc1ccc(-c2ccc3c(Nc4ccc(Oc5ccccc5)cc4)ccnc3c2)o1 [TCMDC-138399] | 96.18 | –
COc1ccccc1CNC(=O)CCn1c(=O)[nH]c2ccsc2c1=O [TCMDC-123587] | 30.03 | –
CC(=O)Nc1cccc(C(=O)Nc2ccc(-c3ccc(-c4nc5cccc(C)c5[nH]4)s3)cc2)c1 [TCMDC-132143] | -2.133 | –
CCC(C(C)C)n1ccc2c3c(N)nc(N)nc3ccc21 (stereo not drawn) [TCMDC-137872] | 10.31 | –
CCNC(=O)NC1CCN(Cc2c(-c3cccs3)nc3ccccc3c2C(=O)N[C@@H](C)C2CCCCC2)CC1 [TCMDC-141704] | 101.3 | –
O=C(N[C@H]1CCN(CCc2ccc(O[C@H]3CCNC3)cc2)C1)c1ccc(Cl)c(Cl)c1 [TCMDC-141066] | 34.25 | –
Cn1c(Cc2ccccc2)nnc1Sc1ccc(C#N)c([N+](=O)[O-])c1 [TCMDC-135608] | 73.99 | –
CC1(C)N=C(N)N=C(N)N1OCc1ccc2c(c1)OCO2 [TCMDC-131581] | 47.46 | –
N#Cc1cccc(C(=O)Nc2cccc(-c3ccc(C(=O)Nc4cccnc4)cc3)c2)c1 [TCMDC-133695] | -12.11 | –
COc1ccc2nc(-c3ccccc3)cc(NCCN(C)C)c2c1 [TCMDC-123487] | -6.807 | –
CCN(CCCN1CCCCC1)c1cc(C)nc(Nc2cc(C)ccc2C)n1 [TCMDC-132449] | 18.24 | –
CCOc1c(OC)ccc2c1CCN(CCN1CCC(CNC(=O)c3ccc(-c4ccc(C#N)cc4)cc3)CC1)C2 [TCMDC-138848] | -12.76 | –
N#Cc1cccc(NC(=O)c2ccc(S(=O)(=O)NCC3CCCN3CC3CCCCC3)cc2)c1 (stereo not drawn) [TCMDC-133796] | -13.1 | –

Compound | % Inhibition [%] | % Inhibition (% Inhibition) [%]
CCN(CC)CCNC(=O)c1ccc(NC(=O)c2ccc(-c3cc(NC(=O)CC4CCCC4)ccc3C)cc2)cc1 [TCMDC-133707] | 110.3 | –
CCC(=O)NC(c1ccco1)c1cc(Cl)c2cccnc2c1O (stereo not drawn) [TCMDC-123650] | -55.25 | –
CCOC(=O)c1c(CN(CC)CC)n(-c2ccccc2)c2cc(Br)c(O)cc12 [TCMDC-125679] | -14.42 | –
FC(F)(F)c1cccnc1N1CCC(Nc2nc3ccc(Cl)cc3[nH]2)CC1 [TCMDC-135644] | -32.98 | –
c1ccc2cc3c(NCCN4CCOCC4)ccnc3cc2c1 [TCMDC-125814] | -3.95 | –
CC(Cc1ccc(NS(=O)(=O)c2ccc(CC(C)NCCc3cccc(Cl)c3)cc2)cc1)NCCc1cccc(Cl)c1 (stereo not drawn) [TCMDC-139797] | 48.75 | –
CCC(CC(NCCCCNC(=O)c1ccc(NC(=O)c2ccc(Cl)cc2)cc1)c1ccccc1)c1ccccc1OC (stereo not drawn) [TCMDC-138579] | – | 48.18
CCNc1cc(C(=O)NC(Cc2ccccc2)C(O)CNC(C)(C)CCCC(C)C)c(F)c(N2CCCS2(=O)=O)c1 (stereo not drawn) [TCMDC-135210] | 12.17 | –
Cc1ccc2nc(/C=C/c3cccc4cc[nH]c34)[nH]c2c1 [TCMDC-138896] | 83.23 | –
CCN(c1ccccc1)S(=O)(=O)c1ccc(NC(=O)c2cc(-c3cc(C)ccc3O)n[nH]2)cc1 [TCMDC-124308] | 51.8 | –
O=C(Nc1ccon1)c1cc(-c2cccnc2)nc2ccc(Cl)cc12 [TCMDC-124360] | -4.584 | –
COc1cc2nc(N(C)Cc3cccc(I)c3)nc(N)c2cc1OC [TCMDC-131898] | -39.77 | –
COc1cc(-c2cnc(N)c(-c3nc4ccccc4[nH]3)c2)cc(OC)c1OC [TCMDC-138793] | 9.298 | –
CCCCN(C(=O)c1ccccc1Cl)c1nnc(-c2ccccc2C)s1 [TCMDC-125120] | -1.012 | –
O=C(Nc1ccc(Cl)cc1)Nc1ccc2nonc2c1 [TCMDC-124586] | -84.09 | –
c1ccc(CN2CCCN(c3ccc4c(c3)CCN(Cc3ccc(-c5ncc[nH]5)cc3)CC4)CC2)cc1 [TCMDC-136549] | 6.085 | –
Fc1ccc(NC(=S)NCCc2ccccc2)cc1 [TCMDC-123847] | -9.114 | –
CCOc1cc2c(cc1OCC)C(c1cc(OC)c(O)cc1Cl)NCC2 (stereo not drawn) [TCMDC-124488] | -19.03 | –
Cn1cnc(CCNC(=O)c2ccc(-c3ccc(-c4nc5cc(F)ccc5[nH]4)cc3)cc2)c1 [TCMDC-132491] | 5.885 | –
CC(C)CNCc1cccc(-c2cccc(CNCCCN3CCN(C)CC3)c2)c1 [TCMDC-140483] | 101.9 | –
Cc1cccc(C(=O)Nc2ccnc(N(C)C3CCN(Cc4cccc(O)c4)CC3)c2)c1 [TCMDC-134964] | -19.45 | –

Source: article PMC4552634, “A New Set of Chemical Starting Points with Plasmodium falciparum Transmission-Blocking Potential for Antimalarial Drug Discovery” (PLoS ONE, 2015)
